In all, about 18,000 sequences were measured (“log2 normalized intensity”: median about 0.36, highest 2% from about 7.3 on). For the sample, the highest values were picked, then their nearest neighbours and some sequences at random.
Target: T1, HNF4alpha8 (COS-7 nuclear extract) (Homo sapiens, UniProt P41235-5 1-452)
T1 sequence: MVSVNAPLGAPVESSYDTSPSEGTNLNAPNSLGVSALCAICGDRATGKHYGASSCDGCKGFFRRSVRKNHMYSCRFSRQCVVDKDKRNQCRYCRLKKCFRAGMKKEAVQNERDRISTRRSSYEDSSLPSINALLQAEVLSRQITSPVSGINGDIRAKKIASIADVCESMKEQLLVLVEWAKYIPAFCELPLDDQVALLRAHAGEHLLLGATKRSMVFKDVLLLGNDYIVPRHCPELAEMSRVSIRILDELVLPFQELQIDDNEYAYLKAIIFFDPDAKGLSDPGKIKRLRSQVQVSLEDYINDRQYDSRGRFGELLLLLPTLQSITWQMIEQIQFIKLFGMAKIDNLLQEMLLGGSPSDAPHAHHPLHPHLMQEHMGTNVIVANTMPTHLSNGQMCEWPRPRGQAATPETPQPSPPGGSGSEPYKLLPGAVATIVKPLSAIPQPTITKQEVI
Assay: protein-binding microarray; COS-7 nuclear extract on double-stranded Agilent 4x180k PBM; binding buffer, salt, pH and temperature not given in the material; high values mean tight binding
Conditions: chain copies: 2; label: 3' end of strand 1 on the slide; dsDNA, one strand shown
Method in brief: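 Using CaPO4, COS-7 cells were transiently transfected with a human HNF4α isoform expression vector, and their nuclear extracts were applied to a custom Agilent SurePrint G3 4x180k double-stranded oligonucleotide array (~60 nt; ~44,000 test sequences in quadruplicate). Bound HNF4α was imaged at 2-µm resolution with an Agilent G2565CA scanner. Agilent software supplied the background-corrected, normalized gProcessedSignal that serves as the binding signal.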

| Sequence | binding signal [log2 normalized intensity] |
| --- | --- |
| ATCTTTGACCTGGAGCATGACCCTTTGCAGGCCTAGGGAGATTAGAGTATCGGTCGA | 3.64 |
| GTTGGACTTTGGACCTTTGTGTGTGTGTGTGCCTAGGGAGATTAGAGTATCGGTCGA | 8.31 |
| GCTGATGCAGAGGGTGCAAAGTTTTTAAAGGCCTAGGGAGATTAGAGTATCGGTCGA | 1.28 |
| TGCTCACGTTTTCCTGCTGACCCTCTCCCCGCCTAGGGAGATTAGAGTATCGGTCGA | 4.22 |
| GTAGGGCAGAGGCCAGTTTGATCACAAGACGCCTAGGGAGATTAGAGTATCGGTCGA | -0.285 |
| AGGCCGGTTGGCCAGGTTCCTCCACCGTCAGCCTAGGGAGATTAGAGTATCGGTCGA | -0.785 |
| AATATCTCAGCACATGGCAGTGTACACTAGGCCTAGGGAGATTAGAGTATCGGTCGA | 0.805 |
| TGGAATCCAAAGTATTTTCTGTCTAGGTGCGCCTAGGGAGATTAGAGTATCGGTCGA | 0.637 |
| CCAACACAGAAGCCTTTTGTTCTTTGTGTGGCCTAGGGAGATTAGAGTATCGGTCGA | 1.47 |
| ACAACCAGGGAGATGTGAGCGACCTTTGCAGCCTAGGGAGATTAGAGTATCGGTCGA | 4.55 |
| GCTAAAAGTTGAATTCTTGACTTTGGACTTGCCTAGGGAGATTAGAGTATCGGTCGA | 6.55 |
| TCCAGATCAAGGATTTTTTCTTGGACTTTGGCCTAGGGAGATTAGAGTATCGGTCGA | 5.67 |
| TGGTGCTATGTCCCTGACTGTGTGGCTTGCGCCTAGGGAGATTAGAGTATCGGTCGA | 0.908 |
| TTTATTTGAAGAAATGGTGGACTTTGTAGCGCCTAGGGAGATTAGAGTATCGGTCGA | 6.52 |
| TCTGCAAGGCAACTGACCTTTGGATCTGGGGCCTAGGGAGATTAGAGTATCGGTCGA | 8.01 |
| TTGTGGCAGTGAGAACAGGTTCATTCTTTAGCCTAGGGAGATTAGAGTATCGGTCGA | 0.687 |
| ACATTTTTATCCTTTTTTGAAGGTTAAAGTGCCTAGGGAGATTAGAGTATCGGTCGA | 3 |
| CTCCAACTGCTCCTCTTCAACTGATTCTTGGCCTAGGGAGATTAGAGTATCGGTCGA | -0.845 |
| ATCTCCAGATAAGACTTTGGACTTTGGACCGCCTAGGGAGATTAGAGTATCGGTCGA | 11.8 |
| CAAGGGTCAGTTCATTAAAAAAAAAAAAAAGCCTAGGGAGATTAGAGTATCGGTCGA | 0.208 |
| AGTCCAAAGGTCTGAGAACCAAGAGAGCCAGCCTAGGGAGATTAGAGTATCGGTCGA | 1.62 |
| GACTATTTTATTTTCCCCCTTTGAAGTCTGGCCTAGGGAGATTAGAGTATCGGTCGA | 3.2 |

| Sequence | binding signal [log2 normalized intensity] |
| --- | --- |
| TCTTGTGGTAATCTCTTTTGTGTTAGAGGGGCCTAGGGAGATTAGAGTATCGGTCGA | 1.02 |
| GGGTCATGCTGGTCTCCTTGCCCCACCCCCGCCTAGGGAGATTAGAGTATCGGTCGA | 5.73 |
| CAATCCTGGAGAAGGAGCACCAATGACCTTGCCTAGGGAGATTAGAGTATCGGTCGA | 4.02 |
| CTGGGCCCTGCCTGACCTGCCCTTTGTCCCGCCTAGGGAGATTAGAGTATCGGTCGA | 6.91 |
| CCCTTTAGTGCCTGGATCTTGGAACAGGTCGCCTAGGGAGATTAGAGTATCGGTCGA | 1.97 |
| TAACTTACAGTGCACTTTGACCGCTCATTTGCCTAGGGAGATTAGAGTATCGGTCGA | 6.77 |
| CTCCAGGGCACTGCCCTTTGGAACCTGCCCGCCTAGGGAGATTAGAGTATCGGTCGA | 6.57 |
| GACCAGTCTGCCTGACTCCAGAGTCCAAACGCCTAGGGAGATTAGAGTATCGGTCGA | 4.23 |
| AGGTCAGGGAGTAGGTTTGATTTGTGAAAGGCCTAGGGAGATTAGAGTATCGGTCGA | 1.03 |
| CTTTGCCCCCAGCCTCTCACAGTAGCCCAGGCCTAGGGAGATTAGAGTATCGGTCGA | 4.72 |
| GGGCTGAGGATGAGGACTTTGGTCTTATTAGCCTAGGGAGATTAGAGTATCGGTCGA | 4.45 |
| CATATCTGGAATTTCAAAGGGAGCATATGTGCCTAGGGAGATTAGAGTATCGGTCGA | 1.31 |
| GTAACCTTTGCCCCCCAAGTTGAAGCCATCGCCTAGGGAGATTAGAGTATCGGTCGA | 5.74 |
| TCTCTGGCTTGATCCCTGAACTTTGCTCCCGCCTAGGGAGATTAGAGTATCGGTCGA | 8.76 |
| CCGGACATGGAGAGGTGAGACACGTGTGCCGCCTAGGGAGATTAGAGTATCGGTCGA | -0.118 |
| ATTCTTTGCCATGACCTTTGAAGCCCAGAAGCCTAGGGAGATTAGAGTATCGGTCGA | 5.57 |
| GTACCTTGACCTTCTCTGTTAACCCTTTGCGCCTAGGGAGATTAGAGTATCGGTCGA | 4.52 |
| GTCAAATCACTGAAGCGACCCCTCGAGGCAGCCTAGGGAGATTAGAGTATCGGTCGA | 1.82 |
| CCTGTCCAAAGGTCATCTGTCACTCTAGATGCCTAGGGAGATTAGAGTATCGGTCGA | 6.02 |
| TCTTAACATCAGAAGTTGGACTTTGTACATGCCTAGGGAGATTAGAGTATCGGTCGA | 9.76 |
| CCTTTGGACTGTCCTTTGCTAGATTCTTTCGCCTAGGGAGATTAGAGTATCGGTCGA | 2.13 |
| TTCTGGTCAAAGGTCAATGAAGCTCTTGCTGCCTAGGGAGATTAGAGTATCGGTCGA | 6.15 |

| Sequence | binding signal [log2 normalized intensity] |
| --- | --- |
| AGGGATTTCAGTGCCCTCATAAGAGACTTTGCCTAGGGAGATTAGAGTATCGGTCGA | 2.22 |
| AACCTTCATCTCTCTTTGTTGACATCTGCTGCCTAGGGAGATTAGAGTATCGGTCGA | -0.0144 |
| TTCAGTCTTTGTCTTAGCCTGCTCTTTTCCGCCTAGGGAGATTAGAGTATCGGTCGA | 1.12 |
| AATTGACCTTTGATCACTCATGGGCAAGATGCCTAGGGAGATTAGAGTATCGGTCGA | 6.41 |
| TTTGCCATTTGGAGAGAGTTTGGCCCCAGTGCCTAGGGAGATTAGAGTATCGGTCGA | 2.83 |
| ATTCACATCTCCAGTTCCAAAGTCCAGGTGGCCTAGGGAGATTAGAGTATCGGTCGA | 6.55 |
| CCTCTTTGAGTCTGGTGTTCTCTTGGCCAAGCCTAGGGAGATTAGAGTATCGGTCGA | 1.63 |
| ATGCAAAGCCCTGGCTGACCTTTAGCCTGGGCCTAGGGAGATTAGAGTATCGGTCGA | 7.69 |
| TAATTCTTCTTTGAAAGTTTGGTGGACTTTGCCTAGGGAGATTAGAGTATCGGTCGA | 6.91 |
| CCACTGGTGTAAGCTCTGGAGTCCAAAGGTGCCTAGGGAGATTAGAGTATCGGTCGA | 4.54 |
| TCTAAGACATAACACAGGTGACCTTTGCTCGCCTAGGGAGATTAGAGTATCGGTCGA | 8.96 |
| TTTGACATCACCTAACTTGTGGCTGGGTGAGCCTAGGGAGATTAGAGTATCGGTCGA | 1.15 |
| CCCCTCCCCCAAGGCATGGGACCTTTGCCCGCCTAGGGAGATTAGAGTATCGGTCGA | 7.34 |
| ATTTATCAAGATGAACTTTGACCCACCTACGCCTAGGGAGATTAGAGTATCGGTCGA | 8.8 |
| TGATCCAGGGCAAAGGTCATAATTTGATCCGCCTAGGGAGATTAGAGTATCGGTCGA | 6.94 |
| GACCTTTGACCTTTATACCTGTACGTTACTGCCTAGGGAGATTAGAGTATCGGTCGA | 7.64 |
| GGCTTGATCCCTGAACTTTGCTCCCACCCTGCCTAGGGAGATTAGAGTATCGGTCGA | 6.25 |
| TGCCCTATGTCCTCCAGCTCTTGGGGAACAGCCTAGGGAGATTAGAGTATCGGTCGA | 0.218 |
| AATTCCAGTTTGGACTTTGATCCTGATGACGCCTAGGGAGATTAGAGTATCGGTCGA | 10 |
| GGGTTTGTTTTTTGCCCTTTGTACCCACACGCCTAGGGAGATTAGAGTATCGGTCGA | 8.41 |
| AAACAGAGGCTGAAATGGTTACAAAGGTCAGCCTAGGGAGATTAGAGTATCGGTCGA | 5.42 |
| CGCATTTCTGCTTCTTCTCATTCTTGGAATGCCTAGGGAGATTAGAGTATCGGTCGA | 1.49 |

| Sequence | binding signal [log2 normalized intensity] |
| --- | --- |
| ATTTCTAGGTTTGATCTTTGCCCTACAATTGCCTAGGGAGATTAGAGTATCGGTCGA | 6.36 |
| TCTTCAAGGAGGTGAACTTTGAGACTATCCGCCTAGGGAGATTAGAGTATCGGTCGA | 5.2 |
| AATGTCTGGAAGTTCTTCCTTAAGTCTAACGCCTAGGGAGATTAGAGTATCGGTCGA | 0.865 |
| ACCTTTGCCCTTGACTTTTTGTGGGGGCAGGCCTAGGGAGATTAGAGTATCGGTCGA | 3.39 |
| CTTTCCTGGTGCCTCCTTATCTCCCCAACTGCCTAGGGAGATTAGAGTATCGGTCGA | 3.48 |
| GGTCAATGTGCACATTCGAAGTTTTGCTCCGCCTAGGGAGATTAGAGTATCGGTCGA | 1.65 |
| GAGAAGTGAACTTTGCCCTCTCTTTCTGGAGCCTAGGGAGATTAGAGTATCGGTCGA | 8.26 |
| TGCCAAGGAGCCTCTGCAACCTTTGCTCTCGCCTAGGGAGATTAGAGTATCGGTCGA | 6.62 |
| AAATCATGGATCTGTGCTCAGATCCTGCTCGCCTAGGGAGATTAGAGTATCGGTCGA | -0.984 |
| GTGGGTGCCAAACAAAAAGGGCAAAGGTCAGCCTAGGGAGATTAGAGTATCGGTCGA | 8.84 |
| AGCATATTTGGCCACATCCTGTCTCCTTTAGCCTAGGGAGATTAGAGTATCGGTCGA | 1.11 |
| GGTTGCACTCTGGTGCCCTCTGAGTGTTTGGCCTAGGGAGATTAGAGTATCGGTCGA | 2.54 |
| CAGAGGCTTCCTCTTTGGTGCAAAGGTCAGGCCTAGGGAGATTAGAGTATCGGTCGA | 7.47 |
| CCTTTTTGGAATGTGTTTGCATGACTCATAGCCTAGGGAGATTAGAGTATCGGTCGA | 1.5 |
| TTTTCAATCTTATTTTTACTATGTGGCATTGCCTAGGGAGATTAGAGTATCGGTCGA | 1.35 |
| TATTTACATACCTTAGGCTGTGCATATTGGGCCTAGGGAGATTAGAGTATCGGTCGA | 0.994 |
| TTAGCCCAGTGAGACCCATTTTGGACTTTGGCCTAGGGAGATTAGAGTATCGGTCGA | 7.42 |
| ACCCCTCCACTGGACAGCAGCTACATAAGGGCCTAGGGAGATTAGAGTATCGGTCGA | 1.83 |
| GTTCTCTGGGCTTTTTGATCTTGTCACATTGCCTAGGGAGATTAGAGTATCGGTCGA | 1.99 |

From article PMC10726135, “HNF4α isoforms regulate the circadian balance between carbohydrate and lipid metabolism in the liver”
